Source: PubChem
RECQ1 inh – RECQ1 (human) helicase inhibition. P46063. 0.54% of 240,000 active. AID 2549. RECQ1 DNA unwinding, red fluorescence kinetic read. Potency, µM (highest dose often 57.3 µM), hits mostly inhibitors; further: nearly all actives have a fitted effect of over 30% in size
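RECQ1T1 50 nM; forked duplex (20 bp + 30-nt ss tails) 200 nM, ATP 2 mM final; pH 8.0, 2 mM MgCl2, 2.5 ug/ml poly(dI-dC); 15 min compound preincubation; discontinuous kinetic read over 2 h at RT.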
FEN1 inhibitor – inhibitors of human flap endonuclease 1 | Recombinant FEN1 flap cleavage, fluorescence, 15 min | Potency, µM (titrated, usually from 114 µM), usual class: inhibitors | 0.35% of 390,000 active; further: nearly all actives have a fitted effect of over 65% in size
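Quantitative HTS format: each compound was titrated, incubated with 10 nM nuclease for 15 min at room temperature, then challenged with flap substrate at 50 nM final. Signal change over 15 min gave concentration–effect curves.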
L3MBTL1 block – L3MBTL1 (human) inhibition; Q9Y468; AlphaScreen L3MBTL1–H3K9me1 peptide binding; Potency, µM (doses to about 57.1 µM), hits mostly inhibitors; 0.66% of 230,000 active; AID 485360; further: nearly all actives have a fitted effect of over 60% in size
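L3MBTL1 50 nM + b-AHA-H3(1-15)K9me1 75 nM, 30 min RT; compound added, 30 min RT; streptavidin donor/Ni-chelate acceptor beads 10 ug/mL each final, 30 min RT dark; AlphaScreen read.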
BLM inh – inhibitors of human Bloom syndrome helicase BLM; AID 2528; P54132; recombinant BLM DNA unwinding, fluorescence dequenching; 0.2% of 350,000 active; Potency, µM (highest dose often 56.1 µM), most hits filed as inhibitors; further: nearly all actives have a fitted effect of over 35% in size
WRN helicase inh – inhibitors of human WRN helicase; Q14191; WRN helicase unwinding, fluorescent forked duplex, kinetic; Potency, µM (series often up to 114 µM), actives largely listed as inhibitors; 0.46% of 360,000 active; further: nearly all actives have a fitted effect of over 55% in size
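Kinetic fluorescence helicase assay: unwinding of a quenched forked DNA duplex (100 nM final) with 2 mM ATP final raises red fluorescence (525/598 nm). Compounds sat 15 min at room temperature with 20 nM WRN beforehand.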
Of the large screens only hits and unclear results are named; the others gave an inactive call. In the library only some 0.99% were active in any assay of this set; here they are far more common. The call rests on the fitted dose curve; in most records, active means well fitted curve in the direction sought with a large enough effect; inconclusive means small, poorly fitted or top-dose-only effect, or another doubt; inactive means no such curve, though single readings can be large; an effect the other way counts as inactive or inconclusive.

CC(C)(C)OC(=O)C[C@@H]1C/C=C\C[C@@H](CC(=O)NCCO)C(=O)N[C@H](C(C)(C)C)COC1=O	none (no result: RECQ1 inh, BLM inh)
S=c1[nH]nc(-c2ccccn2)n1/N=C/c1cccs1	L3MBTL1 block 28.2µM
COc1ccc(C2CC(c3ccccc3)=NN2C(=O)CCCC(=O)O)cc1 (centres undefined)	none (no result: RECQ1 inh)
CO/N=C/C=C1/N(C)c2ccccc2C1(C)C	none
O=C1c2cc(CO)cc(O)c2C(=O)c2c(O[C@@H]3OC(CO)[C@@H](O)[C@@H](O)[C@@H]3O)cccc21 (some centres undefined)	FEN1 inhibitor inconclusive (no result: RECQ1 inh, L3MBTL1 block, BLM inh)
CC(=O)N1CCc2cc(Br)cc(S(=O)(=O)NCCN3CCCCC3C)c21 (centres undefined)	none
Cc1ccc(C(=O)[C@@H]2[C@H]3C4COC(O4)C(=O)[C@@H]3[C@H]3C=Cc4ccccc4N32)cc1 (some centres undefined)	none (no result: FEN1 inhibitor, L3MBTL1 block, WRN helicase inh)
OC1(CNCc2ccccc2)C2CC3CC(C2)CC1C3 (centres undefined)	none
CCOc1ccc(Nc2ncnc3ccc([N+](=O)[O-])cc23)cc1	L3MBTL1 block inconclusive
CCOC(=O)CSC1=NC(=O)/C(=C/c2ccc(OC)cc2)S1	WRN helicase inh 50.1µM
c1coc(CSSCc2ccco2)c1	FEN1 inhibitor inconclusive, WRN helicase inh 50.1µM (no result: RECQ1 inh, BLM inh)
S=c1[nH]nc(-c2ccccn2)n1/N=C/c1c(Cl)cccc1Cl	L3MBTL1 block 20µM
O=C1C(=O)c2cccnc2-c2ncccc21	WRN helicase inh 17.8µM (no result: RECQ1 inh, FEN1 inhibitor, L3MBTL1 block, BLM inh)
C1=Cc2ccccc2/C1=C\c1cc[cH-]c1.[Fe+2].c1cc[cH-]c1	FEN1 inhibitor 13µM (no result: RECQ1 inh, L3MBTL1 block, BLM inh, WRN helicase inh)
COc1cc2nc(CCNCc3ccccc3)nc(NC3CCN(C)CC3)c2cc1OC	FEN1 inhibitor 45µM (no result: RECQ1 inh, L3MBTL1 block, BLM inh, WRN helicase inh)
CC1CC(N(C(=O)C2CC2)c2ccccc2)c2ccccc2N1C(=O)C1CC1 (centres undefined)	none
Cc1[nH]c2ccccc2c1CC#N	none
c1ccc(Cn2c(SCc3nc4ccccc4s3)nnc2-c2ccco2)cc1	FEN1 inhibitor inconclusive, WRN helicase inh 35.5µM
Cn1c(=O)c2[nH]c(Br)nc2n(C)c1=O	none (no result: RECQ1 inh, FEN1 inhibitor, L3MBTL1 block, WRN helicase inh)
Cc1cc2nc(-c3ccc(SCC(=O)N4CCN(C(=O)c5ccco5)CC4)nc3)[nH]c2cc1C	L3MBTL1 block 32µM, WRN helicase inh inconclusive
C=CCSC1=N/C(=C\c2sccc2C)C(=O)S1	none
O=C(O)CCCc1nc(-c2ccc(Cl)cc2)no1	none (no result: L3MBTL1 block)
C[N+](C)(C)c1ccc(/C=C2\C=Cc3ccccc32)cc1	FEN1 inhibitor 35µM (no result: RECQ1 inh, L3MBTL1 block, BLM inh, WRN helicase inh)
CCOC(=O)C1=C(C)OC(=Cc2ccccc2)C1=O	none (no result: RECQ1 inh, FEN1 inhibitor, L3MBTL1 block, BLM inh)
Cc1[nH]c2ccccc2c1C1=CC(=O)C=CC1=O	WRN helicase inh 56.2µM (no result: RECQ1 inh, L3MBTL1 block, BLM inh)
Cc1c(C2=CCN(S(=O)(=O)c3ccc(Br)cc3)CC2)c2ccccc2n1CC(=O)N1CCCC1	none (no result: RECQ1 inh, L3MBTL1 block, WRN helicase inh)
O=C(Nc1ccccc1N1CCN(c2ccc(F)cc2)CC1)C12CC3CC(CC(C3)C1)C2	none
O=C1c2cccc3c([N+](=O)[O-])ccc(c23)C(=O)N1O	FEN1 inhibitor 3.16µM (no result: RECQ1 inh, L3MBTL1 block)
O=C1C=C(O)c2cccc3cccc1c23	FEN1 inhibitor 2µM (no result: RECQ1 inh)
Cn1cnc([N+](=O)[O-])c1S(=O)(=O)Oc1ccc(Cl)cc1	WRN helicase inh 35µM (no result: RECQ1 inh, L3MBTL1 block, BLM inh)
COc1cc2nc(NC3CCN(C)CC3)nc(NC3CCN(C)CC3)c2cc1OC	FEN1 inhibitor 45µM (no result: RECQ1 inh, L3MBTL1 block, BLM inh, WRN helicase inh)
Oc1c(Br)cc(/C=N/n2c(-c3ccccc3)n[nH]c2=S)c(Br)c1O	L3MBTL1 block 0.794µM, BLM inh 0.794µM (no result: RECQ1 inh, FEN1 inhibitor, WRN helicase inh)
S=c1[nH]nc(-c2ccccn2)n1/N=C/c1cccc2ccccc12	L3MBTL1 block 31.6µM
CCCC(=O)OCCNc1cc(Sc2nc3ccccc3[nH]2)c2nonc2c1[N+](=O)[O-]	FEN1 inhibitor inconclusive, WRN helicase inh 40µM
O=C(O)C1OC(Oc2c(-c3ccc(O)c(O)c3)oc3cc(O)cc(O)c3c2=O)C(O)C(O)C1O (centres undefined)	FEN1 inhibitor 11µM, L3MBTL1 block inconclusive, WRN helicase inh inconclusive
CC[C@H](C)[C@H](NC(=O)[C@@H]1CCCN1C(=O)[C@H](Cc1cnc[nH]1)NC(=O)[C@H](CCCCNC(=O)[C@H](CCCN=C(N)N)NC(=O)OCc1ccccc1)NC(=O)[C@H](Cc1ccc(O)cc1)NC(=O)c1cccnc1)C(=O)O	none (no result: FEN1 inhibitor, L3MBTL1 block, WRN helicase inh)
COc1cnc(-c2ccccn2)nc1NC(C)C	L3MBTL1 block 1µM
CN1CCN(C(=O)c2ccccc2Nc2ccc(SC(F)F)cc2)CC1	none
Cc1c(OCC(=O)NCCCn2ccnc2)ccc2c3c(c(=O)oc12)CCCC3	none (no result: RECQ1 inh, L3MBTL1 block)
Cc1ccc([N+](=O)[O-])cc1-c1ccc(/C=C(\C#N)c2[nH]nc(N)c2C#N)o1	RECQ1 inh 31.6µM, FEN1 inhibitor inconclusive, BLM inh inconclusive, WRN helicase inh inconclusive
Cc1ccccc1/C=N/n1c(-c2ccccn2)n[nH]c1=S	L3MBTL1 block 22.4µM
O=C(Cn1c(=O)ccc2cc(S(=O)(=O)N3CCCC3)ccc21)Nc1ccccc1	none (no result: RECQ1 inh, L3MBTL1 block, WRN helicase inh)
CCOC(=O)C1=C(O)c2ccccc2C(=O)/C1=C\c1ccc(C)cc1	FEN1 inhibitor 50.1µM, WRN helicase inh 44.7µM
